Compounds with a hit are over-represented: about 0.86% of the library has one in this group of screens.
FEN1 inh-1: qHTS Assay for the Inhibitors of Human Flap endonuclease 1 (FEN1); P39748; Recombinant FEN1 flap cleavage, fluorescence, 15 min; Potency, µM (highest dose often 114 µM), inactives show at the top dose activity change, negative = inhibition, most hits filed as inhibitors; actives 0.35% (n = 390,000); also: % is scaled to controls: 0 for no effect and ±100 for the full control effect; nearly all actives have a fitted effect of over 65% in size
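FEN1 at 10 nM preincubated with compounds 15 min at room temperature, then flap DNA substrate added at 50 nM final. Signal read at 0 and 15 min; concentration-response fitted with four-parameter Hill equation.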
BLM helicase inh: qHTS Assay for Inhibitors of Bloom's syndrome helicase (BLM). recombinant BLM DNA unwinding, fluorescence dequenching. Potency, µM (series often up to 56.1 µM), for inactives: at the highest dose activity change, negative = inhibition, hits mostly inhibitors. actives 0.2% (n = 350,000). RecQ-like DNA helicase BLM (Homo sapiens), P54132;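 also: plate controls were vehicle for no effect and no enzyme for full effect; nearly all actives have a fitted effect of over 35% in size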
Target sequence (P54132 whole entry, looked up): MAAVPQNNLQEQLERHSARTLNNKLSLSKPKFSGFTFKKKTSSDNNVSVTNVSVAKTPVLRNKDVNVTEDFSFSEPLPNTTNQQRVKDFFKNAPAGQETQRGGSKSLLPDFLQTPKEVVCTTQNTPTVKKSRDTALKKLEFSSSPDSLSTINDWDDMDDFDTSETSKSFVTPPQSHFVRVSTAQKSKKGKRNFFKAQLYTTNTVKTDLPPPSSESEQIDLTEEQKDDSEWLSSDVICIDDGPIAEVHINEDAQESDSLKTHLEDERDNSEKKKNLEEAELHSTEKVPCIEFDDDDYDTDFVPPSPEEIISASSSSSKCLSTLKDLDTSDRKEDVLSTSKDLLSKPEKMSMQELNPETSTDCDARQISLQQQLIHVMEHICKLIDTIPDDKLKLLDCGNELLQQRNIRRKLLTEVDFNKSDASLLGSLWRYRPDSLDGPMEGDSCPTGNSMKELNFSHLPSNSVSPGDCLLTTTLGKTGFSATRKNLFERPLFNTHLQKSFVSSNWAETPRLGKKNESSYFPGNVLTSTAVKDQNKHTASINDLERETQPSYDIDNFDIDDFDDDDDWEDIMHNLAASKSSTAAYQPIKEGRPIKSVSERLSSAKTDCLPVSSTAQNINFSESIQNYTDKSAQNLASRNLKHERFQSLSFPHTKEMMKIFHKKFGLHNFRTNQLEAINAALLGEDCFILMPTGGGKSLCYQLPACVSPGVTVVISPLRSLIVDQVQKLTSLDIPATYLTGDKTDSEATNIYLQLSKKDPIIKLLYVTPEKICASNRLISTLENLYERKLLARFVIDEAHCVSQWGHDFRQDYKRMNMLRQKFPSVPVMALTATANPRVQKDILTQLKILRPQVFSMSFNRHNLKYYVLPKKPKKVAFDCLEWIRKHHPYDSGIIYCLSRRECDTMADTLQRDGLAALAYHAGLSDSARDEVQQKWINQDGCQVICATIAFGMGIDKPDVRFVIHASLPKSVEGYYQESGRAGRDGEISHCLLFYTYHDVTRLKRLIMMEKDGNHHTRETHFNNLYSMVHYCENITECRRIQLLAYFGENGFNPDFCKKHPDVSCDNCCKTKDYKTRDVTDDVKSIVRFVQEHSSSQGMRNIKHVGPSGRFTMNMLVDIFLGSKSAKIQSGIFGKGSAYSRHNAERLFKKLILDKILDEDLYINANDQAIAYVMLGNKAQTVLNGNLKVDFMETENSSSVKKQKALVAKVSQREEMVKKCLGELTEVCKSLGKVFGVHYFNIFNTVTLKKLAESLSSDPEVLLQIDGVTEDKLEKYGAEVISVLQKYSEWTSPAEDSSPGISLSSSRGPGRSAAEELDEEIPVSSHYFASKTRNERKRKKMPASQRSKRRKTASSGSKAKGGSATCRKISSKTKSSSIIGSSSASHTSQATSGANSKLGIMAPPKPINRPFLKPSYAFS
Tb PGK inh: qHTS Assay to Find Inhibitors of Phosphoglycerate Kinase | Potency, µM (top dose mostly 57.5 µM), for inactives: at the top dose activity change, negative = inhibition, actives largely listed as inhibitors | actives 0.043% (n = 380,000) | Phosphoglycerate kinase, glycosomal (Trypanosoma brucei brucei), P07378 | AID 602233, 2012 | PGK/GAPDH coupled, Kinase-Glo luminescence, 60 min; also: % is scaled to controls: 0 for no effect and ±100 for the full control effect; nearly all actives have a fitted effect of over 60% in size
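Recombinant glycosomal PGK reaction used 1,3-bisphosphoglycerate generated in-well by GAPDH (100nM final) in 100mM TEA pH 7.6, 5mM MgCl2, 0.01% Tween-20. After 60 minutes at room temperature, ATP was read by Kinase-Glo Plus luminescence end-point.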
GLS inh: qHTS for Inhibitors of Glutaminase (GLS); Glutaminase kidney isoform, mitochondrial (Homo sapiens), O94925; GLS enzymatic activity, qHTS titration; Potency, µM (highest dose often 45.5 µM), inactives show at the highest dose activity change, negative = inhibition, usual class: inhibitors; actives 0.21% (n = 410,000); also: % is scaled to controls: 0 for no effect and ±100 for the full control effect
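hKGA; 45 mM KH2PO4 pH 8.2 + 0.02% Tween-20; cpd via pin tool; 1 mM Gln soln; GluOx/HRP/Amplex Red; RT 30 min; fluor. t0 & final.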
APE1 inh: qHTS Assay for Inhibitors of the Human Apurinic/apyrimidinic Endonuclease 1 (APE1); DNA repair nuclease/redox regulator APEX1 (Homo sapiens), P27695; recombinant APE1, TAMRA/BHQ-2 abasic DNA cleavage fluorescence; Potency, µM (highest dose often 65.8 µM), for inactives: at the highest dose activity change, negative = inhibition, most hits filed as inhibitors; actives 0.35% (n = 350,000); AID 2517, 2012;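 also: plate controls were vehicle for no effect and reference inhibitor for full effect; nearly all actives have a fitted effect of over 55% in size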
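Step 1: APE1 (0.75 nM) with compound, 15 min RT. Step 2: add 50 nM fluorophore/quencher THF duplex. Step 3: three fluorescence reads 60 s apart (525/598 nm); read 3 minus read 1 = reaction progress.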
RECQ1 inh: qHTS Assay for Inhibitors of RecQ-Like Dna Helicase 1 (RECQ1); actives 0.54% (n = 240,000); Potency, µM (doses to about 57.3 µM), without a hit: at the top dose activity, negative = inhibition, most hits filed as inhibitors; ATP-dependent DNA helicase Q1 (Homo sapiens), P46063; RECQ1 DNA unwinding, red fluorescence kinetic read;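 also: plate controls were vehicle for no effect and no enzyme for full effect; nearly all actives have a fitted effect of over 30% in size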
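50 nM RECQ1T1 preincubated 15 min with compound in Tris pH 8.0 buffer with MgCl2, DTT, Tween-20 and 2.5 ug/ml poly(dI-dC); started with 200 nM TAMRA/BHQ-2 forked duplex and 2 mM ATP. Unwinding read as fluorescence (525/598 nm), two reads 2 h apart.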
FEN1 inh-2: qHTS Assay for the Inhibitors of FEN1: Confirmatory Assay for Cherry-picked Compounds | shares compounds with FEN1 inh-1 | FEN1 flap cleavage, TAMRA/BHQ2 fluorogenic DNA substrate | Potency, µM, actives largely listed as inhibitors | actives 79% (n = 880); also: nearly all actives have a fitted effect of over 60% in size
Starred values were filed as active, the others as inactive; i = inactive; ? = inconclusive; nt = no result shown; [ ] = remark or other dose. Calls follow the shape of the dose curve; as a rule, active = well fitted curve in the direction sought with a large enough effect; inconclusive = small, poorly fitted or top-dose-only effect, or another doubt; inactive = no such curve, though single readings can be large; an effect the other way counts as inactive or inconclusive. Potency is read from the fitted curve at half-maximal effect.

SMILES	FEN1 inh-1	BLM helicase inh	Tb PGK inh	GLS inh	APE1 inh	RECQ1 inh	FEN1 inh-2
O=C1/C(=C\c2cc([N+](=O)[O-])ccc2O)SC(=S)N1Cc1ccc(Cl)cc1	22µM*	32µM*	nt	1%	?	nt	38*
Nc1c(C=C2C=CC(=O)C=C2)c(=O)nc2sc(CC(=O)N3CCCCC3)nn12	-26%	-1%	-12%	3%	65%	nt	nt
CC(=C/C=C/C(C)=C/C=C/C=C(C)/C=C/C=C(C)/C=C/C(=O)O)/C=C/C(=O)O	nt	nt	nt	nt	?	-15%	nt
CN(C)CCNc1ccc2ncn3c4ccc(O)cc4c(=O)c1c23	8.9µM*	nt	i	2%	nt	nt	4.8*
Cc1ccc2c(c1)C(c1ccc(F)cc1)N(C(=O)c1ccc(S(=O)(=O)N3CCCCC3)cc1)CC(=O)N2 (stereo unspecified)	-11%	-12%	1%	0%	nt	nt	nt
COc1c(O)cc2oc(-c3ccc(O)cc3)cc(=O)c2c1O	-7%	-15%	-2%	8%	?	-3%	nt
O=C(O)CC(C(=O)O)N1C(=O)/C(=C/c2ccc(-c3nc4ccccc4s3)o2)SC1=S (stereo unspecified)	35µM*	36%	25µM*	11µM*	3%	?	60*
CCOC(=O)NC1(Nc2ccc(C)cc2)Oc2ccccc2O1	6%	3%	3%	-30%	1%	6%	nt
Cc1nc2ccccc2nc1-c1csc(-c2ccccc2)n1	-8%	nt	nt	nt	nt	nt	nt
CC1=NN(c2ccc(C(=O)O)cc2)C(=O)/C1=C/c1ccc(-c2ccccc2F)o1	nt	1%	nt	nt	-2%	nt	nt
COc1cc(/C=C2/SC(=S)N(Cc3ccccc3)C2=O)ccc1O	?	-20%	-15%	1%	-8%	nt	85*
CC(=O)c1cccc(NCc2ccccc2-c2nnc(-c3ccccc3)o2)c1	16%	-3%	i	17%	nt	nt	nt
CC(=O)c1ccc(OCC(=O)N2CCCCC2)cc1	nt	nt	nt	-7%	nt	nt	nt
CNc1c2cccc(C)c2nc2c(C(=O)NCCN(C)C)cccc12	2.8µM*	nt	-1%	-1%	nt	nt	2.7*
COc1cccc(NC(=O)C2CCN(S(=O)(=O)c3c(C)noc3/C=C/c3cccs3)CC2)c1	-16%	-9%	i	2%	nt	nt	nt
Cc1cc(NC(=O)COC(=O)c2ccccc2OCCOc2ccccc2)ccc1Br	4%	nt	nt	nt	nt	nt	nt
CN(C)CCCNc1cc(N2CCN(C3CCCCC3)CC2)c2noc3c2c1C(=O)c1ccccc1-3	11µM*	36%	i	11%	nt	nt	30*
Cc1cc(-n2c(=O)[nH]c(=O)n(C)c2=O)ccc1Oc1ccc(S(=O)(=O)C(F)(F)F)cc1	nt	nt	nt	1%	nt	nt	nt
CC1(C)S[C@@H]2[C@H](NC(=O)C(N)c3ccccc3)C(=O)N2[C@H]1C(=O)OC1OC(=O)c2ccccc21 (stereo partly specified)	nt	nt	nt	nt	3%[21 µM]	nt	nt
CC[n+]1c(/C=C(\C)SC)sc2ccccc21	-1%	13%	nt	8%	-1%	-4%	nt
COc1cc(/C=C2\SC(=S)N(NS(=O)(=O)c3ccc(C)cc3)C2=O)ccc1O	-26%	-17%	-14%	63%	-11%	22µM*	67*
O=c1[nH]c2c(-c3nc(-c4ccc(Cl)cc4)cs3)c(O)cn2c2ccccc12	-2%	nt	nt	nt	nt	nt	nt
Cn1cc(C(=O)O)c(=O)c2cc(S(=O)(=O)N3CCOCC3)ccc21	2%	-3%	-3%	5%	nt	nt	nt
NC(C(=O)O)C(O)c1ccc(O)c(O)c1 (stereo unspecified)	nt	?	nt	31%	nt	nt	nt
CCCC(=O)O[C@]1(C(=O)COC(C)=O)CC[C@H]2C3C[C@H](F)C4=CC(=O)C=CC4(C)[C@@]3(F)[C@@H](O)CC21C (stereo partly specified)	nt	-6%	nt	6%	nt	nt	nt
SMILES	FEN1 inh-1	BLM helicase inh	Tb PGK inh	GLS inh	APE1 inh	RECQ1 inh	FEN1 inh-2
COc1ccc(O[C@H]2C=C[C@@H](c3ccccc3)O[C@H]2CO/N=C\C[C@@H]2C=C[C@H](OC(C)=O)[C@H](COC(C)=O)O2)cc1	nt	-2%[12.4 µM]	nt	nt	?	i[11.5 µM]	nt
O=C(Nc1ccccc1Br)c1cnn2c1NC(=C1CC1)C=C2C(F)F	-4%	nt	nt	nt	nt	nt	nt
C/C(N)=C(/C#N)C(=O)CSc1nnc(Nc2ccccc2)s1	-12%	-5%	-5%	21%	-7%	-4%	nt
CC(=O)Oc1ccc(C2(c3ccc(OC(C)=O)cc3)Oc3ccccc3NC2=O)cc1	nt	nt	nt	4%	nt	nt	nt
COc1ccc(OC)c(CCNC(=O)Cn2nc(C)c3c(C)n(-c4ccc(C)cc4)nc3c2=O)c1	?	-17%	-5%	-13%	-2%	nt	?
CC1=C(C(=O)OC2CCCC2)C(c2cccc(Cl)c2Cl)CC(=O)N1 (stereo unspecified)	-5%	-5%	-2%	1%	nt	nt	nt
CN(C)/C=C1\SC(=S)N(c2ccc(Br)cc2)C1=O	?	4%	1%	-6%	28µM*	32µM*	34*
O=C1c2cccc3cc([N+](=O)[O-])cc(c23)C(=O)N1/N=C/c1ccc(O)cc1O	?	-16%	2%	16%	?	-16%	43*
COc1cc(/C=C2\SC(=Nc3ccc(Cl)c(C(=O)O)c3)NC2=O)c(Br)c(Br)c1O	25µM*	-3%	-10%	?	?	nt	38*
c1ccc2nc3c(nc2c1)c1ccccc1n3CCN1CCOCC1	?	88%	-9%	-2%	-3%	-3%	?
COc1ccc(/C=C/N(CCc2ccc(OC)c(OC)c2)C(C)=O)cc1	nt	-4%[12.4 µM]	nt	nt	?	-10%[11.5 µM]	nt
COc1ccc(N2CCc3c(C)nc4c(OC)cc(OC)cc4c32)cc1	40µM*	169%	22%	-15%	-5%	19%	38*
O=C(O)CC(C(=O)O)N1C(=O)/C(=C/C=C/c2ccco2)SC1=S (stereo unspecified)	?	107%	4.5µM*	2.8µM*	1µM*	4µM*	11*
CCOc1ccc(CCNC(=O)c2cc3c(-c4ccccc4F)nn(C)c3s2)cc1OCC	-13%	-12%	-4%	-2%	nt	nt	nt
COC(=O)CSc1nc(SC)nc2c1sc1nc(-c3ccco3)c3c(c12)CC(C)(C)OC3	-9%	nt	6%	-22%	nt	nt	nt

High-throughput results as filed in PubChem.
